Laboratory results taken from ChEMBL document CHEMBL3988442, “University of Dundee, Small-Polar-MMV Screening Library” (2021).
For some assays here: Potency and affinity values are given separately.

Legend:
Parameters in all cases: scale not given: direction of the effect not stated beside the values
[1] = biological target: Protein translocase subunit SecA (Escherichia coli (strain K12)) (UniProt P10408); assay: Assay to Identify E. coli SecA ATPase Inhibitors; format: functional; conditions: 30 µM
[2] = biological target: T1, Ubiquitin-activating enzyme e1, putative (Leishmania donovani (strain BPK282A1)) (UniProt E9BSI1); assay: Leishmania donovani Ubiquitin Activating Enzyme (LdE1); format: functional; conditions: 30 µM
T1 sequence (whole entry): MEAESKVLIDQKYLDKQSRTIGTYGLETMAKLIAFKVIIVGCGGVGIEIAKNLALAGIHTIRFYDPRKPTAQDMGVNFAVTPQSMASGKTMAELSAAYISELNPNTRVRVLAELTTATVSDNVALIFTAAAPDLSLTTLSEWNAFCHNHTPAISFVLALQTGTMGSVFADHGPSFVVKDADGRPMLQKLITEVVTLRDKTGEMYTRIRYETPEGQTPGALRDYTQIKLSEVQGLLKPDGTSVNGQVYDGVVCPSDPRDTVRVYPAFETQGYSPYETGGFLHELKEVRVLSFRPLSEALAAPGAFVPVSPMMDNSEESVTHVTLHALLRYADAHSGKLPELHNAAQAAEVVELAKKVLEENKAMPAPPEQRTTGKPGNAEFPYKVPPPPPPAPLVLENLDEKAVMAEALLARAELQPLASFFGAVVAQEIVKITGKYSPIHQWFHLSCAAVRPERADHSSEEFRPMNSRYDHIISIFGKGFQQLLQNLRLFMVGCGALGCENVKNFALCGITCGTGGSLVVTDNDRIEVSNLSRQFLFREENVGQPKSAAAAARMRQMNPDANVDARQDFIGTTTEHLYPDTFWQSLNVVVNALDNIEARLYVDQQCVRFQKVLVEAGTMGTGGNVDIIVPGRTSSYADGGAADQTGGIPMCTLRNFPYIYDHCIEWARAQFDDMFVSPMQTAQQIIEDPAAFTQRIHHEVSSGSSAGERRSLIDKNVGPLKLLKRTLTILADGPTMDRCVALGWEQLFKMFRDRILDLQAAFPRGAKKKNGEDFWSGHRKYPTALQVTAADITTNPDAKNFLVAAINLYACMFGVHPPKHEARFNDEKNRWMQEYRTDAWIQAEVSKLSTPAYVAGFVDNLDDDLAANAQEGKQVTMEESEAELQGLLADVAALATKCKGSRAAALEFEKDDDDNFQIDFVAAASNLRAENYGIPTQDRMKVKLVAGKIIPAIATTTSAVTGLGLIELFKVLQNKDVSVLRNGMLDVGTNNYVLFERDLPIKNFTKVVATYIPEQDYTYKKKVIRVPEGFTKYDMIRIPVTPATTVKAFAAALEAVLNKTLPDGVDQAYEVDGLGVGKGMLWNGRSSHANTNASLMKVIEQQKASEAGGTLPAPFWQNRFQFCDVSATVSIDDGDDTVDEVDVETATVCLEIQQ

[3] = biological target: AMP-activated protein kinase, AMPK (Homo sapiens) (UniProt P54646+O43741+P54619+Q9UGJ0+Q9Y478+Q13131+Q9UGI9); assay: AMP-dependent Kinase enzyme assay. An in vitro enzyme assay that detects ADP turnover that is directly proportional to AMPK activity. This uses naive AMPK that is activated during the assay with MK-8722; format: functional; conditions: 30 µM
[4] = biological target: Sialic acid-binding Ig-like lectin 9 (Homo sapiens) (UniProt Q9Y336); assay: Hs-Siglec9 ALPHAscreen SOP 20170721; conditions: 10 µM
[5] = system: Trypanosoma cruzi; assay: Trypanosoma cruzi phosphomannomutase and mannose-1-phosphate guanylyltransferase assay; format: functional; conditions: 10 µM
[6] = biological target: T2, Arginase-2, mitochondrial (Homo sapiens) (UniProt P78540); assay: in vitro enzyme assay to detect the production of urea directly proportional to the activity of Arginase II; format: functional; conditions: 33.3 µM; further: in the data most compounds retested in dose-response had high values
T2 sequence (whole entry): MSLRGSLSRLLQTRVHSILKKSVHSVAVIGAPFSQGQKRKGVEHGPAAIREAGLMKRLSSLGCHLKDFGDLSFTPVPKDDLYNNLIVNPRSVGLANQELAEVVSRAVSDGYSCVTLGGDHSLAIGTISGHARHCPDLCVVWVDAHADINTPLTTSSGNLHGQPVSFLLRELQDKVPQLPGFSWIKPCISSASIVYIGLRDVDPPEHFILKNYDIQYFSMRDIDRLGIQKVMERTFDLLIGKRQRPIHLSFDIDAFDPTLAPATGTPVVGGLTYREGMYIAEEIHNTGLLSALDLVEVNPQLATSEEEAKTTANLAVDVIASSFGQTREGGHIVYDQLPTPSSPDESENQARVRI

[7] = biological target: T3, Proteasome subunit beta (Trypanosoma cruzi) (UniProt O96673); assay: Trypanosoma cruzi proteasome chymotrypsin-like activity (TcProtChymo) assay.; further: in the data most compounds retested in dose-response had high values; format: functional; conditions: 9.37 µM
T3 sequence (whole entry): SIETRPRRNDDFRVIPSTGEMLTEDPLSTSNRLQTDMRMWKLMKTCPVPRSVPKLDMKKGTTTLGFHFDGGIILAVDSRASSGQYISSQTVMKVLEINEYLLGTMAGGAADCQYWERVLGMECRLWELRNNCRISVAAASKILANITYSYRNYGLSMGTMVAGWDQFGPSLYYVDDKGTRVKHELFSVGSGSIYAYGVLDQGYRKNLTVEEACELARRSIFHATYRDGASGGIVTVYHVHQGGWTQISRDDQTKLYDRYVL

[8] = organism: Homo sapiens; assay: To identify inhibition of the IFN signalling (Jak-Stat) pathway via expression of an eGFP reporter gene under the control of an IFN-stimulated response element (ISRE) containing MxA promoter.; format: functional; conditions: 30 µM
[9] = biological target: T4, Tyrosyl-tRNA synthetase, putative (Trypanosoma cruzi (strain CL Brener)) (UniProt Q4DSP6); assay: Trypanosoma cruzi tyrosyl tRNA synthetase (TcYRS) _High Tyrosine SOP; format: functional; conditions: 30 µM; further: in the data most compounds retested in dose-response had high values
T4 sequence (whole entry): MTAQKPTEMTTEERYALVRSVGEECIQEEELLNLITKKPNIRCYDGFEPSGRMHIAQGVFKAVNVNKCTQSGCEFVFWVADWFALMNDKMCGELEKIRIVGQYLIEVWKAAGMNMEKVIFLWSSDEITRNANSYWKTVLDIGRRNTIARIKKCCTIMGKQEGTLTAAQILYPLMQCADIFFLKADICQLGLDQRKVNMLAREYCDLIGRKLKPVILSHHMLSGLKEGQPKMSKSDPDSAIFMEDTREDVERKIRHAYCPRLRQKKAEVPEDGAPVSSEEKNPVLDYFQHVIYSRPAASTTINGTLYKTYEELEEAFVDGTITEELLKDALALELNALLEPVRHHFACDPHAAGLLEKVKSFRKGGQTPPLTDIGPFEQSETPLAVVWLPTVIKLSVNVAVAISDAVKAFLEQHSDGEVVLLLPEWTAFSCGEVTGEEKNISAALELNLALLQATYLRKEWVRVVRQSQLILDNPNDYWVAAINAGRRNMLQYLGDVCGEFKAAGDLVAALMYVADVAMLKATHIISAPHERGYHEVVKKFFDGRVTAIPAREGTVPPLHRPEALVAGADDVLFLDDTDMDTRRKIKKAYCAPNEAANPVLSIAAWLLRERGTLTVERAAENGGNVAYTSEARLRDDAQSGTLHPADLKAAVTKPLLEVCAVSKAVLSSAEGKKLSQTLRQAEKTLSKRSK

[10] = biological target: T4, Tyrosyl-tRNA synthetase, putative (Trypanosoma cruzi (strain CL Brener)); assay: Trypanosoma cruzi tyrosyl tRNA synthetase (TcYRS) SOP; format: functional; conditions: 30 µM
[11] = biological target: Chromo domain-containing protein 1 (Saccharomyces cerevisiae (strain ATCC 204508 / S288c) (Baker's yeast)) (UniProt P32657); assay: ScCHD-1 Enzyme Inhibition Assay; format: functional; conditions: 30 µM; further: in the data most compounds retested in dose-response had high values
Chain of Chromo domain-containing protein 1 (Saccharomyces cerevisiae (strain ATCC 204508 / S288c) (Baker's yeast)) (P32657 whole entry, the tested form may be a part): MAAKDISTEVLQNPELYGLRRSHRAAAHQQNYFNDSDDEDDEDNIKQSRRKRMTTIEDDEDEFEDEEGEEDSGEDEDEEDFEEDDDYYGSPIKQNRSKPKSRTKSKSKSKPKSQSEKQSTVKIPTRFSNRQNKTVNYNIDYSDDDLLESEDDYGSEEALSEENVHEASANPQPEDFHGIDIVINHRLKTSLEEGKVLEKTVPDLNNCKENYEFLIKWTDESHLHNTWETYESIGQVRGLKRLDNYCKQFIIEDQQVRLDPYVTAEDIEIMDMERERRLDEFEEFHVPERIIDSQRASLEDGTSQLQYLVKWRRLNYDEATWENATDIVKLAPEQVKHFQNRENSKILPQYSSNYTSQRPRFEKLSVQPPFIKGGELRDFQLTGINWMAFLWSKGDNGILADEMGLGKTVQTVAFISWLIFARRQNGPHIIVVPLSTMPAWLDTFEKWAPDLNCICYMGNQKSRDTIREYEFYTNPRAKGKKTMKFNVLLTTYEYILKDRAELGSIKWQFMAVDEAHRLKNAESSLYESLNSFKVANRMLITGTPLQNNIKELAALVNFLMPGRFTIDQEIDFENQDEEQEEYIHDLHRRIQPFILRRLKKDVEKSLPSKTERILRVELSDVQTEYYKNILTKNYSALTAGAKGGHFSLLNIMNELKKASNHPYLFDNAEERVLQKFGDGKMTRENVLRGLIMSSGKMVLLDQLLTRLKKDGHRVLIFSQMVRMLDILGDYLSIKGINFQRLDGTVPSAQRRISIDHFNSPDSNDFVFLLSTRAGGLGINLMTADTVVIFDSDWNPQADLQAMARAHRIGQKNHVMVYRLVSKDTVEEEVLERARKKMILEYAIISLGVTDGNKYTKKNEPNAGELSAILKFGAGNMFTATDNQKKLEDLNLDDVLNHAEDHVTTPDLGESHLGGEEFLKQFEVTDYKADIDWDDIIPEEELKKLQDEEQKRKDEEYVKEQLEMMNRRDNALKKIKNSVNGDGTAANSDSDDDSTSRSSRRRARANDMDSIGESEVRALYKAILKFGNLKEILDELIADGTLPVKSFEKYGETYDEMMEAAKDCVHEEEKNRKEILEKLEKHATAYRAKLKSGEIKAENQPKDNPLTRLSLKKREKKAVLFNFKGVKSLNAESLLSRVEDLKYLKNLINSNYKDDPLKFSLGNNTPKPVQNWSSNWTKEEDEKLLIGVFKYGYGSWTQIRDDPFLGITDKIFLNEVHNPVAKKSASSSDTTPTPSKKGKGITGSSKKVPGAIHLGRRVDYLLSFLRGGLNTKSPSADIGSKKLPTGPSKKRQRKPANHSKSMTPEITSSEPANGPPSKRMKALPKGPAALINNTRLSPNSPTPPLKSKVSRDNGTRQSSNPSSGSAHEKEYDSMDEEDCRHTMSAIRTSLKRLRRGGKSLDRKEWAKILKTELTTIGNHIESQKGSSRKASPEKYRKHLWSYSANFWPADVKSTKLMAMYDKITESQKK

Chain of Sialic acid-binding Ig-like lectin 9 (Homo sapiens) (Q9Y336 whole entry): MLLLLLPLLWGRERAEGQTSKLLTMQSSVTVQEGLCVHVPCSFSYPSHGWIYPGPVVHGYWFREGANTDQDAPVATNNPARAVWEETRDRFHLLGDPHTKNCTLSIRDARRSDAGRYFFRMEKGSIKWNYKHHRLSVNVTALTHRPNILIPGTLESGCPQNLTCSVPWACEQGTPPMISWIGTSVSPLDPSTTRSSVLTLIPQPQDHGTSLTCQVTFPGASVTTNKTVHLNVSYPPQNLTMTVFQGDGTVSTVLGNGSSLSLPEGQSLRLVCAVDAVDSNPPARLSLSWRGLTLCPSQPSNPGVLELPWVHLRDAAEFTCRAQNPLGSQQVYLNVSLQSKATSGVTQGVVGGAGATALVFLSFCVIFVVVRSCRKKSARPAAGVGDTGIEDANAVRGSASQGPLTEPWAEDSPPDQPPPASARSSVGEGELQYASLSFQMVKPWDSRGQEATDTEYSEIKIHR
Chain of Protein translocase subunit SecA (Escherichia coli (strain K12)) (P10408 whole entry): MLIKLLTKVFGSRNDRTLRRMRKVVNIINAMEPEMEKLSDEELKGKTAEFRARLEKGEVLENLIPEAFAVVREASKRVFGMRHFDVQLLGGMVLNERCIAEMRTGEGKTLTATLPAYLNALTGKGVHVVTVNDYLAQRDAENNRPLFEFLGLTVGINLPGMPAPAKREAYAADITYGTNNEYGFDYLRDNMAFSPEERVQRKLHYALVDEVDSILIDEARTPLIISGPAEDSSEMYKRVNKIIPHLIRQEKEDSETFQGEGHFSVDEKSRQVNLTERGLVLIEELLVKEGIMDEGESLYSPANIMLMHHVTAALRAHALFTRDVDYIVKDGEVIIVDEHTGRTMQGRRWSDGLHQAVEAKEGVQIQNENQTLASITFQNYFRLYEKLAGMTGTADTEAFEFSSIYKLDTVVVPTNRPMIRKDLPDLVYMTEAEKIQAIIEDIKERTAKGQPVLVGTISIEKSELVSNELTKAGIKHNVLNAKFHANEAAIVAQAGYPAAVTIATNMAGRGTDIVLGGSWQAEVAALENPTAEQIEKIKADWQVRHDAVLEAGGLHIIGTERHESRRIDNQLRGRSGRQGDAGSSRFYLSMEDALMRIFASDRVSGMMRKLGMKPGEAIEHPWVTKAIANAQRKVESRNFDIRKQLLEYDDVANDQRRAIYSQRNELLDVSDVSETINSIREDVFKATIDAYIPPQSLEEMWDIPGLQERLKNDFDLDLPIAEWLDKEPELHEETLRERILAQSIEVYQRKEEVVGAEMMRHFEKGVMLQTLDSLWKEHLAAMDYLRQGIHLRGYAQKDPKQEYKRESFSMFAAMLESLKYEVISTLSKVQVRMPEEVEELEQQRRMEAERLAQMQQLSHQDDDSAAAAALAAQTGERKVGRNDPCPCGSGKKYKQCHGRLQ

| SMILES | Percent Effect [1] [%] | Percent Effect [2] [%] | Percent Effect [3] [%] | Percent Effect [4] [%] | Percent Effect [5] [%] | Percent Effect [6] [%] | Percent Effect [7] [%] | Percent Effect [8] [%] | Percent Effect [9] [%] | Percent Effect [10] [%] | Percent Effect [11] [%] |
| --- | --- | --- | --- | --- | --- | --- | --- | --- | --- | --- | --- |
| O=C1N(Cc2cccc(F)c2F)CCCC1(O)CN1CCCOCC1 (stereo unspecified) | -6.11 | -5.33 | -3.73 | 6.26 | 1.46 | 0 | 5.06 | 5.93 | 4.92 | 11.1 | -4.58 |
| CCCn1nc2c(cc1=O)CN(CCCN1CCCC1=O)CC2 | -3.62 | -2.7 | -101 | 1.97 | -2.55 | -1.6 | 29.6 | 17.5 | 4.43 | -1.24 | -3.69 |
| CCN1CC(C(=O)N2CCC(Oc3ccccc3C)CC2)CC1=O (stereo unspecified) | -1.72 | 2.74 | 2.75 | 3.46 | -7.94 | 2 | 8.65 | 7.65 | 3.12 | 21 | -0.203 |
| COc1cccc2cc(CNC(=O)N3CCCC(O)C3)oc12 (stereo unspecified) | -6.3 | -2.53 | -3.54 | 1.57 | 8.59 | -3.8 | 1.39 | 6.63 | 3.45 | 8.86 | -5.74 |
| Cc1nn(C)c(C)c1C1CCCN1Cc1nc(-c2ccco2)no1 (stereo unspecified) | -1.05 | 10.8 | -11.3 | 7.16 | 4.18 | -2.03 | 3.23 | 26.2 | 10.9 | 23.2 | -7.01 |
| CCc1nc(CN(C)C2CCN(Cc3cnc(C)cn3)C2)no1 (stereo unspecified) | 0.722 | 27.9 | -1.25 | -16.7 | 5.38 | -3.42 | 15.5 | 26.6 | 8.37 | 21.5 | -17 |
| O=C(Cc1cccc(F)c1)NCCNCc1ccc2c(c1)CCO2 | -4.03 | 13 | -6 | 17.2 | 3.93 | -1.42 | -1.52 | -5.5 | 8.74 | 19.5 | -5.42 |
| O=C(c1ccno1)N1CC[C@@H]2O[C@@H](COCCN3CCCC3)CC[C@@H]21 | -3.63 | 10.8 | 1.12 | -3.29 | 1.66 | -1.59 | 21.2 | -0.519 | 5.41 | 15.4 | -2.39 |
| CN(CCO)C[C@@H]1CN(C(=O)c2c(F)cccc2Cl)C[C@@H]1CO | -3.86 | 0 | 1.2 | 6 | -2.06 | 2.76 | 15.6 | 9.06 | 3.23 | 3.7 | -2.59 |
| O=C(N[C@@H]1CN(Cc2ccccc2)C[C@@H]2CCCO[C@@H]21)C1CC1 | 3.31 | 10.7 | 0.707 | 7.92 | -2.32 | -49.3 | 4.96 | -2.02 | 7.29 | 22.5 | -7.85 |
| C[C@H](O)CNC(=O)c1cnc(-c2ccccc2)nc1O | -3.97 | 10.8 | -6.61 | 24.9 | 4.83 | 19.1 | 11.7 | -5.82 | 2.65 | 17.1 | -9.28 |
| O=C(c1nc(-c2ccc3cc[nH]c3c2)no1)N1CCCC1 | -4.98 | -12 | 2.17 | 2.62 | 5.11 | -3.7 | 11.7 | -6.53 | 0 | -2.56 | -3.18 |
| CCc1nc(C2CCCN2Cc2nc(CCOC)no2)no1 (stereo unspecified) | -3.77 | 10.4 | -0.579 | 7.16 | 6.59 | -5.52 | 3.49 | -6.27 | 3.23 | 11.1 | -7.19 |
| O=C(NCc1cncc2c1CCN(Cc1cccs1)C2)C1CC1 | 1.73 | 8 | 3.65 | -13.1 | -9.65 | 9.56 | 21.2 | 5.35 | 5.32 | 6.41 | 0.102 |
| COCCN(C)C[C@@H]1CN(C(=O)c2cccc(C(F)(F)F)c2)C[C@@H]1CO | -0.782 | 2.7 | 1.75 | 21.1 | 5.79 | 10 | 13.4 | -3.37 | 2.65 | 14.6 | -4.78 |
| Cc1ccc(CNC(=O)CN2CCN(CC(O)C3CC3)CC2)cc1 (stereo unspecified) | -0.763 | 18.2 | -0.209 | -0.425 | 1.87 | 1.94 | 11.3 | 15.5 | 9.52 | 16.7 | 89.9 |
